Data reported in PubChem BioAssay (NCATS).
Records with an inconclusive call do not appear. Activity calls are given as the source filed them. Calls follow the shape of the dose curve; as a rule, active = well fitted cell-killing curve with a large enough effect; inconclusive = small, poorly fitted or top-dose-only effect, or effect the other way; inactive = flat fitted curve, though single readings scatter. Where a SMILES comes first, the peptide text is derived from it. [ ]: non-standard residue; d: D form. ξ: configuration not given here. ξPhe(βξ-Me) = CC(c1ccccc1)C(N)C(=O)O; GABA = NCCCC(=O)O

What was measured:
Test in all cases: Primary qHTS to identify gynecologic anti-cancer compounds using libraries of approved drugs and bioactive compounds (AID 1345084); also: nearly all actives have a fitted effect of over 55% in size
C33A = details: Gynecologic cancer cell panel viability, ATPlite luminescence, 48 h; series mostly up to 57.5 µM
In short: (§1)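 ATP-based viability (ATPlite), 1,000 cells/well, 16 h pre-incubation, 48 h compound at 37 C, 5% CO2, 15 min RT before read.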

CAOV3 = details: Gynecologic cancer cell panel viability, ATPlite luminescence, 48 h; series mostly up to 57.5 µM
In short: as §1

CASKI = details: Gynecologic cancer cell panel viability, ATPlite luminescence, 48 h; series mostly up to 57.5 µM
In short: as §1

Es-2 = details: Gynecologic cancer cell panel viability, ATPlite luminescence, 48 h; series mostly up to 57.5 µM
In short: as §1

HeLa = details: Gynecologic cancer cell panel viability, ATPlite luminescence, 48 h; series mostly up to 57.5 µM
In short: as §1

Hek293T = details: Gynecologic cancer cell panel viability, ATPlite luminescence, 48 h, control line for the selectivity index; series mostly up to 57.5 µM
In short: as §1
% is scaled to controls: 0 for no effect and ±100 for the full control effect.

C[C@@H]1C(=O)O[C@H]2[C@H]1CC[C@@]1(C)C(=O)C=C[C@](C)(O)[C@H]21
inactive: Potency (C33A) | Potency (CAOV3) | Potency (CASKI) | Potency (Es-2) | Potency (HeLa) | Potency (Hek293T)

C(#Cc1cccc(CN2CCOCC2)c1)CCN1CCCCC1
inactive: Potency (C33A) | Potency (CAOV3) | Potency (CASKI) | Potency (Es-2) | Potency (HeLa) | Potency (Hek293T)

CCn1cc(C2=NOC(C(=O)Nc3c(C)n(C)n(-c4ccccc4)c3=O)C2)c(C)n1 (configuration not stated)
inactive: Potency (C33A) | Potency (CAOV3) | Potency (CASKI) | Potency (Es-2) | Potency (HeLa) | Potency (Hek293T)

Cn1ccnc1CCOC(c1cc2nccc(C(=O)O)c2[nH]1)c1ccccc1Cl (configuration not stated)
inactive: Potency (C33A) | Potency (CAOV3) | Potency (CASKI) | Potency (Es-2) | Potency (HeLa) | Potency (Hek293T)

COc1c2c(c(C)c3c1C(=O)OC3)O[C@@]1(C)C[C@@H](O)[C@]34O[C@](OC)(CC[C@]3(C)[C@H]1C2)OC4(C)C
inactive: Potency (C33A) | Potency (CAOV3) | Potency (CASKI) | Potency (Es-2) | Potency (HeLa) | Potency (Hek293T)

C=C1C(=O)O[C@H]2[C@H]1[C@@H](OC(=O)C(C)CO)C[C@@]1(C)[C@H](O)CCC(=O)[C@H]21 (some centres not stated)
inactive: Potency (C33A) | Potency (CAOV3) | Potency (CASKI) | Potency (Es-2) | Potency (HeLa) | Potency (Hek293T)

CC(C)CNC(=O)/C=C/CCCCc1ccc2c(c1)OCO2
inactive: Potency (C33A) | Potency (CAOV3) | Potency (CASKI) | Potency (Es-2) | Potency (HeLa) | Potency (Hek293T)

COc1cc(/C=C/C(=O)OC2[C@H](O)CC(O)(C(=O)O)C[C@H]2O)ccc1O (some centres not stated)
inactive: Potency (C33A) | Potency (CAOV3) | Potency (CASKI) | Potency (Es-2) | Potency (HeLa) | Potency (Hek293T)

C=C(C)[C@H]1C[C@@H](O)C(=C)CC[C@@H](O)C(=C)[C@@H](O)C1
inactive: Potency (C33A) | Potency (CAOV3) | Potency (CASKI) | Potency (Es-2) | Potency (HeLa) | Potency (Hek293T)

C=C[C@H]1[C@H](O[C@@H]2O[C@H](CO)[C@@H](O)[C@H](O)[C@H]2O)OC=C(C(=O)OC)[C@H]1C[C@@H]1N[C@H](C(=O)O)Cc2c1[nH]c1ccccc21
inactive: Potency (C33A) | Potency (CAOV3) | Potency (CASKI) | Potency (Es-2) | Potency (HeLa) | Potency (Hek293T)

CC(C)(O)CNc1nc(Nc2ccnc(C(F)(F)F)c2)nc(-c2cccc(C(F)(F)F)n2)n1
inactive: Potency (C33A) | Potency (CAOV3) | Potency (CASKI) | Potency (Es-2) | Potency (HeLa) | Potency (Hek293T)

COc1cccc(-n2nc(C(=O)O)cc2-c2ccc(C3CCCCC3)c(Cl)c2)c1
inactive: Potency (C33A) | Potency (CAOV3) | Potency (CASKI) | Potency (Es-2) | Potency (HeLa) | Potency (Hek293T)

CC(C)CC(=O)n1cc(C(N)=O)c(=O)cc1C(O)c1ccccc1 (configuration not stated)
inactive: Potency (C33A) | Potency (CAOV3) | Potency (CASKI) | Potency (Es-2) | Potency (HeLa) | Potency (Hek293T)

OC[C@H]1O[C@@H](n2cnc3c2NC=NC[C@H]3O)C[C@@H]1O
inactive: Potency (C33A) | Potency (CAOV3) | Potency (CASKI) | Potency (Es-2) | Potency (HeLa) | Potency (Hek293T)

CC1CC(O)CC(C)(C)C1(O)CCO (configuration not stated)
inactive: Potency (C33A) | Potency (CAOV3) | Potency (CASKI) | Potency (Es-2) | Potency (HeLa) | Potency (Hek293T)

CC(/C=C/C1(O)C2(C)COC1(C)CC(=O)C2)O[C@@H]1O[C@H](CO)[C@@H](O)[C@H](O)[C@H]1O (some centres not stated)
inactive: Potency (C33A) | Potency (CAOV3) | Potency (CASKI) | Potency (Es-2) | Potency (HeLa) | Potency (Hek293T)

C=C1CCC2C(C)(C)C(O)CCC2(C)C1CCC(C)CCOC(=O)CCC(=O)O (configuration not stated)
inactive: Potency (C33A) | Potency (CAOV3) | Potency (CASKI) | Potency (Es-2) | Potency (HeLa) | Potency (Hek293T)

COc1cc(C(O)C(CO)Oc2ccc(CCCO[C@@H]3O[C@@H](C)[C@H](O)[C@@H](O)[C@H]3O)cc2OC)ccc1O (some centres not stated)
inactive: Potency (C33A) | Potency (CAOV3) | Potency (CASKI) | Potency (Es-2) | Potency (HeLa) | Potency (Hek293T)

CC(=O)c1c(C)cc(O[C@@H]2O[C@H](CO)[C@@H](O)[C@H](O)[C@H]2O)cc1O
inactive: Potency (C33A) | Potency (CAOV3) | Potency (CASKI) | Potency (Es-2) | Potency (HeLa) | Potency (Hek293T)

CC1(C)CC2C3=CCC4C5(C)CCC(OC6OC(CO)C(O)C(OC7OC(CO)C(O)C(OC8OC(CO)C(O)C(OC9OC(COC%10OC(CO)C(O)C(O)C%10O)C(O)C(O)C9O)C8O)C7O)C6O)C(C)(C)C5CCC4(C)C3(C)CCC2(C(=O)O)CC1O (configuration not stated)
inactive: activity change, negative = cytotoxicity (C33A) 6.53% [at 6.55 µM] | activity change, negative = cytotoxicity (CAOV3) 3.47% [at 6.55 µM] | activity change, negative = cytotoxicity (CASKI) -0.0614% [at 6.55 µM] | activity change, negative = cytotoxicity (Es-2) 1.92% [at 6.55 µM] | activity change, negative = cytotoxicity (HeLa) -11.1% [at 6.55 µM] | activity change, negative = cytotoxicity (Hek293T) -9.53% [at 6.55 µM]

CC(C)CC1NC(=O)C(C(C)c2ccccc2)NC(=O)C(C(C)C)NC(=O)C(C)NC(=O)CCCNC(=O)C(Cc2c[nH]c3ccccc23)NC(=O)C(C)NC1=O (stereo not drawn) (cyclo([GABA]AV[ξPhe(βξ-Me)]LAW); configuration not given here)
inactive: Potency (C33A) | Potency (CAOV3) | Potency (CASKI) | Potency (Es-2) | Potency (HeLa) | Potency (Hek293T)

CCOc1c2c(c(OCC)c3ccccc13)C(=O)N(c1ccc(CC(=O)NS(=O)(=O)c3ccccc3)cc1)C2
inactive: Potency (C33A) | Potency (CAOV3) | Potency (CASKI) | Potency (Es-2) | Potency (HeLa) | Potency (Hek293T)

COc1cc(C2Oc3c(OC)cc(CCCO[C@@H]4O[C@H](CO)[C@@H](O)[C@H](O)[C@H]4O)cc3C2CO)ccc1O (some centres not stated)
inactive: Potency (C33A) | Potency (CAOV3) | Potency (CASKI) | Potency (Es-2) | Potency (HeLa) | Potency (Hek293T)

c1nc(NC2CCCCCC2)c2cc(CNC[C@H]3CCCO3)sc2n1
inactive: Potency (C33A) | Potency (CAOV3) | Potency (CASKI) | Potency (Es-2) | Potency (HeLa) | Potency (Hek293T)

CC1CCC2C(C(=O)O)=CC3CC(C)(C)CC132 (configuration not stated)
inactive: Potency (C33A) | Potency (CAOV3) | Potency (CASKI) | Potency (Es-2) | Potency (HeLa) | Potency (Hek293T)

CCc1cc2c(=O)c(-c3nc4ccccc4s3)coc2c(CN2CCCCC2)c1O
inactive: Potency (C33A) | Potency (CAOV3) | Potency (CASKI) | Potency (Es-2) | Potency (HeLa) | Potency (Hek293T)

COc1c2c(c(C)c3c1C(=O)OC3)OC1(C)CC(O)C3(O)C(C)(C)OC(=O)CCC3(C)C1C2 (configuration not stated)
inactive: Potency (C33A) | Potency (CAOV3) | Potency (CASKI) | Potency (Es-2) | Potency (HeLa) | Potency (Hek293T)

C/C(=C/CCC(CO)C1CCC2(C)C3CCC4C(C)(C)C(OC5OC(CO)C(O)C(O)C5O)CC(O)C45CC35CCC12C)COC1OC(CO)C(O)C(O)C1O (configuration not stated)
inactive: Potency (C33A) | Potency (CAOV3) | Potency (CASKI) | Potency (Es-2) | Potency (HeLa) | Potency (Hek293T)

COC(=O)C1=CO[C@@H](O[C@@H]2O[C@H](CO)[C@@H](O)[C@H](O)[C@H]2O)[C@@H]2[C@@](C)(O)[C@@H](O)C[C@]12O
inactive: Potency (C33A) | Potency (CAOV3) | Potency (CASKI) | Potency (Es-2) | Potency (HeLa) | Potency (Hek293T)

C/C=C(\C)C(=O)O[C@@H](C)[C@H]1CC[C@]2(O)C3CCC4C[C@@H](OC5CC(OC)C(OC6CC(OC)C(OC7CC(OC)C(OC8OC(C)C(OC9OC(CO)C(O)C(O)C9O)C(OC)C8O)C(C)O7)C(C)O6)C(C)O5)CC[C@]4(C)C3[C@H](O)[C@@H](O)[C@]12C (some centres not stated)
inactive: activity change, negative = cytotoxicity (C33A) 19.4% [at 6.55 µM] | activity change, negative = cytotoxicity (CAOV3) 3.47% [at 6.55 µM] | activity change, negative = cytotoxicity (CASKI) -2.65% [at 6.55 µM] | activity change, negative = cytotoxicity (Es-2) 10.2% [at 6.55 µM] | activity change, negative = cytotoxicity (HeLa) 3.49% [at 6.55 µM] | activity change, negative = cytotoxicity (Hek293T) 1.78% [at 6.55 µM]

CC[C@H]1OC(=O)[C@H](C)[C@@H](OC2C[C@@](C)(OC)[C@@H](O)[C@H](C)O2)[C@H](C)[C@@H](OC2O[C@H](C)C[C@H](NC)[C@H]2O)[C@](C)(O)C[C@@H](C)CN(C)[C@H](C)[C@@H](O)[C@]1(C)O (some centres not stated)
inactive: Potency (C33A) | Potency (CAOV3) | Potency (CASKI) | Potency (Es-2) | Potency (HeLa) | Potency (Hek293T)

CCC1CC2C(C)=CC3CCCCC3C2(C)C2(OC(=O)C(C)(O)OC2=O)O1 (configuration not stated)
inactive: Potency (C33A) | Potency (CAOV3) | Potency (CASKI) | Potency (Es-2) | Potency (HeLa) | Potency (Hek293T)

COC(=O)CC1(O)C(=O)Nc2ccccc21 (configuration not stated)
inactive: Potency (C33A) | Potency (CAOV3) | Potency (CASKI) | Potency (Es-2) | Potency (HeLa) | Potency (Hek293T)

CC1(C)NC2N(C1=O)c1ccccc1C2(O)CC(C(=O)O)n1cnc2ccccc2c1=O (configuration not stated)
inactive: Potency (C33A) | Potency (CAOV3) | Potency (CASKI) | Potency (Es-2) | Potency (HeLa) | Potency (Hek293T)

C=C1CCC2C(C)(CO[C@@H]3O[C@H](CO)[C@@H](O)[C@H](O)[C@H]3O)C(O)CCC2(C)C1C(=O)CC1=CCOC1=O (some centres not stated)
inactive: Potency (C33A) | Potency (CAOV3) | Potency (CASKI) | Potency (Es-2) | Potency (HeLa) | Potency (Hek293T)

C[C@H]1C[C@H]2[C@@H]3CCC4=CC(=O)C=C[C@]4(C)[C@@]3(F)[C@@H](O)C[C@]2(C)[C@@]1(O)C(=O)COP(=O)(O)O
inactive: Potency (C33A) | Potency (CAOV3) | Potency (CASKI) | Potency (Es-2) | Potency (HeLa) | Potency (Hek293T)

CCCOc1ccn2c(C(C)=O)cc(-c3ccccc3S(C)(=O)=O)c2c1
inactive: Potency (C33A) | Potency (CAOV3) | Potency (CASKI) | Potency (Es-2) | Potency (HeLa) | Potency (Hek293T)
